We go through 9 molecules from PubChem BioAssay AID2061318 (National Center for Advancing Translational Sciences (NCATS), 2025).

Inconclusive results are not listed. Active and inactive are the calls of the source. Calls come from the whole dose curve; as a rule, active = well fitted inhibition curve with a large enough effect; inconclusive = small, poorly fitted or top-dose-only effect; inactive = flat fitted curve, though single readings scatter.

A short description of the test: Identification of antibody-drug conjugate (ADC) payloads which are substrates of ATP-binding cassette drug efflux transporters: ABCB1-HEK293-MDR-19 cell line. To be noted: HEK293 ABCB1 (MDR-19) viability, CellTiter-Glo, 48 h. From the text: Antibody-drug conjugates (ADCs) feature an antibody recognizing a specific protein joined to a potent toxic payload. Numerous antibody-drug conjugates have received FDA approval; however, clinical resistance arises. Resistance mechanisms include decreased expression or mutation of the antibody target, impaired payload release, or increased expression of ATP-binding cassette (ABC) efflux transporters associated with multidrug resistance. We therefore sought to characterize the interaction of ABC multidrug transporters with ADC payloads. We performed a high-throughput screen with 27 common ADC payloads using cells lines expressing ABC transporters P-glycoprotein (P-gp, encoded by ABCB1) or ABCG2 (encoded by ABCG2). Confirmatory assays were also performed using cells transfected to express P-gp, ABCG2, or MRP1 (encoded by ABCC1). Several commonly used ADC payloads were substrates of P-gp, including calicheamicin gamma1, monomethyl auristatin E, DM1, and DM4. All the pyrrolobenzodiazepines tested - SJG136, SGD-1882, SG2057, and SG3199 - were substrates of P-gp, ABCG2, and MRP1. […] These findings highlight the risk of transporter-mediated resistance with certain ADC payloads and underscore the importance of selecting payloads that evade ABC transporter recognition in future ADC development.
HEK-293 cells were transfected with empty vector (pcDNA) or vector containing the human ABCB1 (MDR-19), ABCG2 (R-5), or ABCC1 gene (MRP1) and were maintained in EMEM with 2 mg/mL G418 added to maintain transporter expression. The HeLa derivative KB-3-1 and the P-gp overexpressing KB-8-5-11 subline were maintained in DMEM; KB-8-5-11 additionally received 100 ng/mL colchicine. H460 parental cells were obtained from the Division of Cancer Treatment and Diagnosis Tumor Repository, National Cancer Institute at Frederick, MD and were cultured in RPMI. The ABCG2 expressing subline H460 MX20 was generated by selecting H460 cells in 20 nM mitoxantrone. Media in all cases was supplemented with 10% FBS and 1% penicillin-streptomycin. We explored 27 common ADC payloads, in two orthogonal, paired cell line sets-a drug selected and transfected set for each transporter--to identify substrates of the ABC transporters P-gp and ABCG2. Compounds were sourced from Levena Biopharma (San Diego, CA), Selleck Chem (Houston, TX), ChemieTek (Indianapolis, IN), or Microsource Discovery Systems (Gaylordsville, CT). Screening was performed as previously described. Briefly, cells were plated at a density of 500 cells/well in 1536 well plates with compounds added using a 1536-head pin tool (Kalypsys, San Diego CA). Cells were incubated with cytotoxic drugs and processed with CellTiter Glo reagent (Promega, Madison, WI) to determine viability after 48 hours. P-gp substrates were identified by comparing compound activity between paired sets of low-expressing (sensitive) and over-expressing (resistant) cell lines.
A general note: In ATP-based viability assays light output follows the ATP content of the culture.
For `CN(C)CCOc1ccc2[nH]c(C(=O)N3C[C@@H](CCl)c4c3cc(O)c3ccccc43)cc2c1`, the Potency is 0.4 nM (active). On to `CC(C)(C)OC(=O)Nc1ccc2[nH]c(C(=O)N3C[C@@H](CCl)c4c3cc(O)c3ccccc43)cc2c1`, for which the Potency was 9.4 nM (active). In the case of `CCN[C@H]1CO[C@@H](O[C@H]2[C@H](O[C@H]3C#C/C=C\C#C[C@]4(O)CC(=O)C(NC(=O)OC)=C3/C4=C\CSSSC)O[C@H](C)[C@@H](NO[C@H]3C[C@H](O)[C@H](SC(=O)c4c(C)c(I)c(O[C@@H]5O[C@@H](C)[C@H](O)[C@@H](OC)[C@H]5O)c(OC)c4OC)[C@@H](C)O3)[C@@H]2O)C[C@@H]1OC`, the Potency is 14.9 nM (active). Regarding `COC(=O)c1cc2c3c(cc(O)c2[nH]1)N(C(=O)c1cc2cc(OC)c(OC)c(OC)c2[nH]1)CC3CCl` (centres undefined), the Potency was 0.5 nM (active). For the molecule `COc1cccc2c1C(=O)c1c(O)c3c(c(O)c1C2=O)C[C@@](O)(C(=O)CO)C[C@@H]3O[C@H]1C[C@H](N)[C@H](O)[C@H](C)O1`, the Potency was 748 nM (active). Take `CCN(C(C)=O)[C@H]1CO[C@@H](O[C@H]2[C@H](O[C@H]3C#C/C=C\C#C[C@]4(O)CC(=O)C(NC(=O)OC)=C3/C4=C\CSSSC)O[C@H](C)[C@@H](NO[C@H]3C[C@H](O)[C@H](SC(=O)c4c(C)c(I)c(O[C@@H]5O[C@@H](C)[C@H](O)[C@@H](OC)[C@H]5O)c(OC)c4OC)[C@@H](C)O3)[C@@H]2O)C[C@@H]1OC`: the Potency was 748 nM (active).

Take `COc1cccc2c1C(=O)c1c(O)c3c(c(O)c1C2=O)C[C@@](O)(C(=O)CO)C[C@@H]3O[C@H]1C[C@H]2[C@H](O[C@@H]3[C@@H](OC)OCCN32)[C@H](C)O1`: the Potency was 0.0941 nM (active). With `COc1cc2cc(c1Cl)N(C)C(=O)C[C@H](O)[C@]1(C)O[C@H]1[C@H](C)C1C[C@@](O)(NC(=O)O1)[C@H](OC)/C=C/C=C(\C)C2`, the Potency is 2980 nM (active). On to `CCc1c2c(nc3ccc(O)cc13)-c1cc3c(c(=O)n1C2)COC(=O)[C@]3(O)CC`, for which the Potency was 11.8 nM (active).
